NR3A LBD binder: binders of NR3A ligand-binding domain, primary screen, biophysical, differential scanning fluorimetry, uHTS. Glutamate receptor ionotropic, NMDA 3A (GRIN3A) ligand-binding domain. NR3A LBD differential scanning fluorimetry, Tm shift; 0% = protein alone, 100% = glycine-bound protein. Tm shift relative to glycine control, % at 25 µM. 2.5% of 340,000 active. AID 1259313, 2017;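 active means melting temperature shift of at least 10% of the positive control shift, at one fixed dose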
rCAG RNA binder: binders of r(CAG) RNA repeats, primary screen, biochemical, fluorescence; AID 651821, 2012; r(CAG) RNA repeat, TO-PRO-1 dye displacement fluorescence; inhibition, % at 3 µM; 1.3% of 370,000 active;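 active means inhibition above the plate cutoff, the mean of all test compounds on that plate plus 3 SD, cut at about 35% in these data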;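 further: 0% = DMSO alone and 100% = 100 µM mitoxantrone as full dye displacement; higher means more dye released from RNA so lower well fluorescence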
NadD block: inhibitors of S. aureus NadD, primary screen, biochemical, colorimetric, uHTS | purified NadD enzyme, colorimetric absorbance read-out | 0.78% of 360,000 active | inhibition, % at 20 µM | AID 602399, 2012; in the data active means inhibition above about 26%
FAS TE block: FAS thioesterase domain inhibitors, primary screen, biochemical, fluorescence intensity, uHTS; Fatty acid synthase (Homo sapiens), P49327; recombinant FAS-TE, OMFH fluorogenic substrate, fluorescence endpoint; inhibition, % at 15 µM; 0.67% of 360,000 active; AID 602261, 2012;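 active means compounds whose normalised, plate-corrected inhibition of enzyme fluorescence in the single-dose primary screen is 50% or more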;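 further: 0% = DMSO with enzyme and 100% = substrate without enzyme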
rCAG bind conf: small molecules binding CAG repeat RNA – biochemical, fluorescence, confirmation. r(CAG) RNA repeat, TO-PRO-1 dye displacement fluorescence. shares compounds with rCAG RNA binder. inhibition, % at 3 µM. 70% of 4,300 active;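 active means inhibition above a per-plate cutoff, the mean inhibition of sample wells plus 3 SD, cut at about 35% in these data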;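 further: loss of TO-PRO-1 fluorescence as compound displaces dye from 1x1 AA loop RNA; 0% = DMSO only wells and 100% = 100 µM mitoxantrone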
dCAG dye counter: displacement of TO-PRO-1 from CAG DNA duplex, counter-screen for rCAG RNA repeat binder project, biochemical, fluorescence, TO-PRO-1 dye, d(CAG) DNA oligo. 94% of 4,300 active. d(CAG) DNA oligo TO-PRO-1 dye displacement. AID 652068, 2013. inhibition, % at 3 µM. shares compounds with rCAG RNA binder;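 active means inhibition above its plate's cutoff, the mean test-well inhibition plus 3 SD, cut at about 4.8% in these data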;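 further: 0% = DNA dye mix with DMSO and 100% = 100 µM mitoxantrone; hits displace the dye from DNA and so lower well fluorescence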
Numbers without * were called inactive; x = no result shown. Only some compounds are listed: those with a hit (about 4.3% of all), similar ones and a draw of the others.

SMILES | NR3A LBD binder | rCAG RNA binder | NadD block | FAS TE block | rCAG bind conf | dCAG dye counter
Cc1noc(NS(=O)(=O)c2ccc(NC(=O)C34CC5CC(C3)CC(n3cnc(Br)n3)(C5)C4)cc2)c1C | -9.2 | 41.5* | 6.0 | -10.4 | 28.7 | 7.6*
CC(C)CN1C(=O)[C@]2(CC(=O)N(C)C2c2ccccc2)c2cc(-n3cc(CN(C)C)nn3)ccc21 (some centres not stated) | x | -1.7 | x | x | x | x
CC(C)(C)c1ccc(S(=O)(=O)N2CCC(C(=O)NCc3cccs3)CC2)cc1 | x | 2.7 | x | x | x | x
O=C(Nc1ncc(Cc2ccccc2)s1)C1=NCCN1 | -1.9 | -2.2 | -4.8 | 2.1 | x | x
CCOC(=O)[C@]12CCCC=C1N(Cc1ccc(OC)cc1)C(=O)[C@@H]2CC(=O)NCc1ccc(OC)c(OC)c1 | x | 0.2 | x | x | x | x
Cc1ccc(C(=O)N/N=C(/CC(=O)c2cccs2)C(F)(F)F)cc1 | -2.0 | 45.4* | -3.7 | 0.6 | 32.0 | 7.6*
COc1ccc(C2CC(=O)C(c3ccccc3C)=CN2Cc2ccccc2)cc1 (configuration not stated) | x | 2.1 | x | x | x | x
COc1ccc(S(=O)(=O)N2CCCCC2)cc1NS(=O)(=O)c1ccc(CNC(C)=O)cc1 | -0.6 | 2.4 | 2.4 | -4.2 | x | x
O=C(O)c1ccc(NC(=O)c2cn(-c3ccccc3)nc2-c2ccc(Br)cc2)cc1 | 7.6 | 81.6* | 10.3 | 8.3 | 68.5* | 28.4*
COC(=O)c1sc(N2C(=O)C(O)=C(C(=O)c3ccc(C)o3)C2c2cccs2)nc1C (configuration not stated) | -3.4 | 48.0* | 7.4 | -0.4 | 48.0* | 17.2*
COc1cc(/C=C2\C(=N)N3N=C(S(C)(=O)=O)SC3=NC2=O)ccc1OS(=O)(=O)c1ccc(C)cc1 | 8.3 | 50.8* | 16.9 | 21.4 | 86.8* | 58.7*
Cc1ccc(C)c2c1[nH]c1ccc([N+](=O)[O-])cc12 | 35.3* | 39.9* | -11.0 | 19.5 | 30.2 | 14.1*
CCOC(=O)c1ccc2c(c1)C1C=CCC1C(C(=O)OCC)N2 (configuration not stated) | -2.2 | 47.4* | 12.6 | 2.6 | 35.4* | 16.8*
C=CCN=C1NC(c2cccc(F)c2)C(C(=O)OC)=C(C)N1Cc1cccc(C(F)(F)F)c1 (configuration not stated) | x | 4.7 | x | x | x | x
CCCOc1ccc(C(=O)NNC(=S)NC(=O)c2ccccc2)cc1 | 0.5 | 27.6 | 1.2 | 6.7 | x | x
O=C(CSc1n[nH]c(-c2cccnc2)n1)Nc1cccc(Cl)c1 | -6.6 | 4.3 | 1.3 | -19.9 | x | x
COc1ccc(C(=O)Nc2nc3ccc4nc(C)sc4c3s2)cc1 | -1.3 | 5.6 | -3.1 | -2.3 | x | x
N#C/C(=C\c1ccc(O)c(O)c1)C(=O)NCCc1ccccc1 | -11.9 | 39.4* | 0.4 | 1.9 | 44.5* | 13.1*
Cc1ccccc1CN1C(=O)C(C)S/C1=N/N=C/c1ccco1 (configuration not stated) | -0.4 | -0.1 | 6.9 | 22.4 | x | x
CC(=NNc1ccc2ccccc2n1)c1ccccn1 | x | 1.9 | x | x | x | x
Cc1ccc2nc(-c3ccc(NC(=O)CSc4nnc(Cc5cccs5)n4C)cc3)sc2c1 | x | 8.7 | x | x | x | x
CC(=O)Nc1ccc(NC(=O)C(C)OC(=O)c2ccc(S(=O)(=O)N3CCCCC3)cc2)cc1 (configuration not stated) | -5.3 | 1.0 | 6.0 | -14.0 | x | x
COc1ccc(OC)c(CN2C(=O)c3ccnn3CC2(C)c2nnnn2C2CCCC2)c1 (configuration not stated) | x | 7.5 | x | x | x | x
COc1ccc(C(=O)CSc2nnc(-c3ccco3)c(-c3ccco3)n2)cc1 | -10.8 | 51.4* | 21.2 | 1.3 | 49.5* | 22.3*
O=C(O)c1ccc2nc(-c3ccco3)c(-c3ccco3)nc2c1 | -0.9 | 41.8* | 3.2 | -9.1 | 46.8* | 11.6*
Cc1ccc2[nH]c(C(=O)N/N=C/c3ccccc3C(=O)O)c(-c3ccccc3)c2c1 | 0.0 | 54.8* | 5.7 | -1.2 | 36.0* | 9.0*
CCc1ccc(-c2csc3[n+]2CCN3C(C)=O)cc1 | x | 4.8 | 2.5 | -151.9 | x | x
CCn1c(C)nc2cc(C(=O)NNC(=S)Nc3ccc(Cl)cc3Cl)ccc21 | 3.5 | 57.8* | 4.4 | -3.3 | 48.9* | 16.3*
Cc1cc(N2CCN(CC(C)(C)O)C[C@@H]2C)ccc1N1CCN(Cc2ccccc2)[C@H](C)C1 | x | 2.2 | x | x | x | x
